The sample as a whole holds a higher share of the strongest signals than the screen did.
Experiments:
Experiment in all cases: glycan array binding signal (z-score within array); higher = stronger binding
Conditions in all cases: glycan notation: IUPAC condensed, linker removed
[1] = target: Fuc(a1-2)Gal(b1-3)GalNAc(a1-3)[Fuc(a1-2)]Gal(b1-4)Glc
Method in brief: (§1)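 The binding signal is a Z-score computed within each array. Data were drawn from 3228 arrays in the Consortium for Functional Glycomics database, restricted to those with a known protein sequence. Scores were averaged over arrays of the same protein sequence at different concentrations or buffers, and over linkers, and negative values can be taken as non-binding.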

[2] = target: Fuc(a1-2)Gal(b1-3)GlcNAc(b1-3)Gal(b1-4)Glc
Method in brief: as §1

[3] = target: Fuc(a1-2)Gal(b1-3)GlcNAc(b1-3)[Gal(b1-4)GlcNAc(b1-6)]Gal(b1-4)Glc
Method in brief: as §1

[4] = target: Fuc(a1-2)Gal(b1-4)GlcNAc(b1-3)[Fuc(a1-2)Gal(b1-4)GlcNAc(b1-6)]GalNAc
Method in brief: as §1

[5] = target: Fuc(a1-2)Gal(b1-4)[Fuc(a1-3)]GlcNAc
Method in brief: as §1

Fuc(a1-2)Gal6S(b1-4)Glc = target: Fuc(a1-2)Gal6S(b1-4)Glc
Method in brief: as §1

[6] = target: Fuc(a1-2)[Gal(a1-3)]Gal(b1-3)GlcNAc
Method in brief: as §1

[7] = target: Fuc(a1-2)[Gal(a1-3)]Gal(b1-4)GlcNAc
Method in brief: as §1

[8] = target: Fuc(a1-2)[GalNAc(a1-3)]Gal(b1-3)GlcNAc(b1-2)Man(a1-3)[Fuc(a1-2)[GalNAc(a1-3)]Gal(b1-3)GlcNAc(b1-2)Man(a1-6)]Man(b1-4)GlcNAc(b1-4)GlcNAc
Method in brief: as §1

[9] = target: Fuc(a1-2)[GalNAc(a1-3)]Gal(b1-4)GlcNAc(b1-2)Man
Method in brief: as §1

Gal(a1-3)Gal(b1-3)GlcNAc = target: Gal(a1-3)Gal(b1-3)GlcNAc
Method in brief: as §1

[10] = target: Gal(a1-3)Gal(b1-3)GlcNAc(b1-2)Man
Method in brief: as §1

[11] = target: Gal(a1-3)Gal(b1-4)GlcNAc(b1-2)Man(a1-3)[Gal(a1-3)Gal(b1-4)GlcNAc(b1-2)Man(a1-6)]Man(b1-4)GlcNAc(b1-4)GlcNAc
Method in brief: as §1

[12] = target: Gal(b1-3)GlcNAc(b1-3)Gal(b1-3)GlcNAc
Method in brief: as §1

[13] = target: Gal(b1-3)[Fuc(a1-4)]GlcNAc(b1-2)Man
Method in brief: as §1

[14] = target: Gal(b1-3)[Fuc(a1-4)]GlcNAc(b1-2)Man(a1-3)[Gal(b1-3)[Fuc(a1-4)]GlcNAc(b1-2)Man(a1-6)]Man(b1-4)GlcNAc(b1-4)[Fuc(a1-6)]GlcNAc
Method in brief: as §1

[15] = target: Gal(b1-3)[Fuc(a1-4)]GlcNAc(b1-3)Gal(b1-3)[Fuc(a1-4)]GlcNAc
Method in brief: as §1

[16] = target: Gal(b1-3)[Neu5Ac(a2-6)]GalNAc
Method in brief: as §1

[17] = target: Gal(b1-4)GlcNAc(b1-2)Man(a1-3)[Gal(b1-4)GlcNAc(b1-2)Man(a1-6)]Man(b1-4)GlcNAc(b1-4)GlcNAc
Method in brief: as §1

[18] = target: Gal(b1-4)GlcNAc(b1-2)Man(a1-3)[GlcNAc(b1-4)][Gal(b1-4)GlcNAc(b1-2)Man(a1-6)]Man(b1-4)GlcNAc(b1-4)GlcNAc
Method in brief: as §1

[19] = target: Gal(b1-4)GlcNAc(b1-2)[Gal(b1-4)GlcNAc(b1-4)]Man(a1-3)[Gal(b1-4)GlcNAc(b1-2)[Gal(b1-4)GlcNAc(b1-6)]Man(a1-6)]Man(b1-4)GlcNAc(b1-4)GlcNAc
Method in brief: as §1

[20] = target: Gal(b1-4)GlcNAc(b1-2)[Gal(b1-4)GlcNAc(b1-4)]Man(a1-3)[GlcNAc(b1-4)][Gal(b1-4)GlcNAc(b1-2)Man(a1-6)]Man(b1-4)GlcNAc(b1-4)GlcNAc
Method in brief: as §1

[21] = target: Gal(b1-4)GlcNAc(b1-3)Gal(b1-3)GlcNAc
Method in brief: as §1

[22] = target: Gal(b1-4)GlcNAc(b1-3)Gal(b1-4)GlcNAc(b1-3)Gal(b1-4)GlcNAc(b1-3)Gal(b1-4)GlcNAc(b1-2)[Gal(b1-4)GlcNAc(b1-3)Gal(b1-4)GlcNAc(b1-3)Gal(b1-4)GlcNAc(b1-3)Gal(b1-4)GlcNAc(b1-6)]Man(a1-6)[Gal(b1-4)GlcNAc(b1-3)Gal(b1-4)GlcNAc(b1-3)Gal(b1-4)GlcNAc(b1-3)Gal(b1-4)GlcNAc(b1-2)Man(a1-3)]Man(b1-4)GlcNAc(b1-4)[Fuc(a1-6)]GlcNAc
Method in brief: as §1

[23] = target: Gal(b1-4)GlcNAc(b1-6)GalNAc
Method in brief: as §1

[24] = target: Gal(b1-4)GlcNAc(b1-6)[Gal(b1-4)GlcNAc(b1-3)]GalNAc
Method in brief: as §1

[25] = target: Gal3S(b1-3)[Fuc(a1-4)]GlcNAc
Method in brief: as §1

Gal3S(b1-4)Glc6S = target: Gal3S(b1-4)Glc6S
Method in brief: as §1

Gal6S(b1-3)GlcNAc6S = target: Gal6S(b1-3)GlcNAc6S
Method in brief: as §1

[26] = target: GalNAc(b1-3)Gal(a1-6)Gal(b1-4)Glc
Method in brief: as §1

[27] = target: GalNAc(b1-4)GlcNAc(b1-3)GalNAc(b1-4)GlcNAc
Method in brief: as §1

Glc(b1-4)Glc = target: Glc(b1-4)Glc
Method in brief: as §1

GlcA(b1-3)GlcNAc = target: GlcA(b1-3)GlcNAc
Method in brief: as §1

[28] = target: GlcNAc(b1-2)[GlcNAc(b1-4)]Man(a1-3)[GlcNAc(b1-4)][GlcNAc(b1-2)[GlcNAc(b1-6)]Man(a1-6)]Man(b1-4)GlcNAc(b1-4)[Fuc(a1-6)]GlcNAc
Method in brief: as §1

GlcNAc(b1-3)Fuc = target: GlcNAc(b1-3)Fuc
Method in brief: as §1

[29] = target: GlcNAc(b1-3)Gal(b1-4)GlcNAc
Method in brief: as §1

[30] = target: GlcNAc(b1-3)[GlcNAc(b1-6)]Gal(b1-4)GlcNAc
Method in brief: as §1

[31] = target: Man(a1-3)[Man(a1-6)]Man(b1-4)GlcNAc(b1-4)GlcNAc
Method in brief: as §1

Man(a1-6)Man = target: Man(a1-6)Man
Method in brief: as §1

Man(b1-4)GlcNAc = target: Man(b1-4)GlcNAc
Method in brief: as §1

[32] = target: Neu5Ac(a2-3)Gal(b1-3)GlcNAc
Method in brief: as §1

[33] = target: Neu5Ac(a2-3)Gal(b1-3)[Neu5Ac(a2-6)]GalNAc
Method in brief: as §1

Neu5Ac(a2-3)Gal(b1-4)Glc = target: Neu5Ac(a2-3)Gal(b1-4)Glc
Method in brief: as §1

[34] = target: Neu5Ac(a2-3)Gal(b1-4)GlcNAc(b1-2)[Neu5Ac(a2-3)Gal(b1-4)GlcNAc(b1-6)]Man(a1-6)[Neu5Ac(a2-3)Gal(b1-4)GlcNAc(b1-2)Man(a1-3)][GlcNAc(b1-4)]Man(b1-4)GlcNAc(b1-4)GlcNAc
Method in brief: as §1

[35] = target: Neu5Ac(a2-6)Gal(b1-4)GlcNAc(b1-2)Man(a1-3)[GlcNAc(b1-2)Man(a1-6)]Man(b1-4)GlcNAc(b1-4)GlcNAc
Method in brief: as §1

[36] = target: Neu5Ac(a2-6)Gal(b1-4)GlcNAc(b1-3)Gal(b1-4)GlcNAc(b1-6)[Gal(b1-3)]GalNAc
Method in brief: as §1

[37] = target: Neu5Ac(a2-8)Neu5Ac(a2-3)Gal(b1-4)Glc
Method in brief: as §1

[38] = target: Neu5Gc(a2-6)Gal(b1-4)GlcNAc
Method in brief: as §1

[39] = target: Neu5Gc(a2-8)Neu5Gc(a2-6)Gal(b1-4)GlcNAc
Method in brief: as §1

B1: EULS2 M1 (Oryza sativa) (protein)
chain: MVYCRANPNYAMTARNGAVVLAPANPKDEYQHWIKDMRWSTSIKDEEGYPAFALVNKATGQAIKHSLGQSHPVRLVPYNPEVMDESVLWTESRDVGNGFRCIRMVNNIYLNFDAFHGDKYHGGVRDGTDIVLWKLCEGDNQRWKIQPYYILEQKLISEEDLNSAVDHHHHHH
glycan array binding signal (z-score) [1]: -0.333 | glycan array binding signal (z-score) [2]: -0.208 | glycan array binding signal (z-score) [3]: -0.34 | glycan array binding signal (z-score) [4]: -0.457 | glycan array binding signal (z-score) [5]: -0.363 | glycan array binding signal (z-score) (Fuc(a1-2)Gal6S(b1-4)Glc): -1.48 | glycan array binding signal (z-score) [6]: 0.694 | glycan array binding signal (z-score) [7]: -0.349 | glycan array binding signal (z-score) [8]: 3.99 | glycan array binding signal (z-score) [9]: -1 | glycan array binding signal (z-score) (Gal(a1-3)Gal(b1-3)GlcNAc): 3.45 | glycan array binding signal (z-score) [10]: -0.609 | glycan array binding signal (z-score) [11]: 0.844 | glycan array binding signal (z-score) [12]: -0.334 | glycan array binding signal (z-score) [13]: 1.75 | glycan array binding signal (z-score) [14]: 1.19 | glycan array binding signal (z-score) [15]: 3.42 | glycan array binding signal (z-score) [16]: 1.39 | glycan array binding signal (z-score) [17]: -0.312 | glycan array binding signal (z-score) [18]: 1.31 | glycan array binding signal (z-score) [19]: -0.584 | glycan array binding signal (z-score) [20]: 0.188 | glycan array binding signal (z-score) [21]: -0.203 | glycan array binding signal (z-score) [22]: 0.636 | glycan array binding signal (z-score) [23]: 0.271 | glycan array binding signal (z-score) [24]: -0.195 | glycan array binding signal (z-score) [25]: -0.905 | glycan array binding signal (z-score) (Gal3S(b1-4)Glc6S): 2.56 | glycan array binding signal (z-score) (Gal6S(b1-3)GlcNAc6S): 10.9 | glycan array binding signal (z-score) [26]: 2.84 | glycan array binding signal (z-score) [27]: -0.842 | glycan array binding signal (z-score) (Glc(b1-4)Glc): 2.81 | glycan array binding signal (z-score) (GlcA(b1-3)GlcNAc): 0.171 | glycan array binding signal (z-score) [28]: 2.74 | glycan array binding signal (z-score) (GlcNAc(b1-3)Fuc): -0.923 | glycan array binding signal (z-score) [29]: 0.2 | glycan array binding signal (z-score) [30]: -0.56 | glycan array binding signal (z-score) [31]: 3.41 | glycan array binding signal (z-score) (Man(a1-6)Man): 3.16 | glycan array binding signal (z-score) (Man(b1-4)GlcNAc): -0.283 | glycan array binding signal (z-score) [32]: -0.972 | glycan array binding signal (z-score) [33]: 0.067 | glycan array binding signal (z-score) (Neu5Ac(a2-3)Gal(b1-4)Glc): -0.186 | glycan array binding signal (z-score) [34]: -0.305 | glycan array binding signal (z-score) [35]: -0.661 | glycan array binding signal (z-score) [36]: 0.283 | glycan array binding signal (z-score) [37]: -0.26 | glycan array binding signal (z-score) [38]: 0.007 | glycan array binding signal (z-score) [39]: -0.158

Reference: the supplement of paper PMC8728848
